# Screening data: PubChem BioAssay, Sanford-Burnham Center for Chemical Genomics
# Sampled rows, rich in hits. Any-hit rate of the full collection: about 4%.
# CF NFkB inh = inhibitors of PAF-induced NF-kB signaling, primary screen, cell-based, GFP fluorescence, uHTS. 360,000 compounds, 0.86% hits. KKLEB NF-kB-GFP reporter, GFP fluorescence overnight. inhibition, % at 5 µM;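 active = at least 50% inhibition at 5 µM, scaled per plate between neutral and stimulator controls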;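 also: PAF is a Pseudomonas aeruginosa culture filtrate used as stimulus; plate controls were PAF-stimulated DMSO wells for no effect and unstimulated DMSO wells for full effect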
# HIF-2a block = HIF-2a reporter inhibitors, primary screen, luminescence, 786-0 RCC cells. inhibition, % at 18.8 µM. 786-0 RCC cells HIF-2a reporter, luciferase luminescence, overnight. 360,000 compounds, 0.72% hits;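 active = inhibition of the luminescence signal of 40% or more relative to plate controls, in a single-dose primary screen at 18.75 µM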
# KKLEB tox = cytotoxicity in KKLEB CF airway cells, primary screen, cytotoxicity control for CF NF-kB inhibitor project, cell-based, uHTS, fluorescence assay plates; 360,000 compounds, 0.36% hits; activity change (cytotoxicity), % at 5 µM; AID 602141, 2011; KKLEB CF airway cells viability, ATPlite luminescence, overnight; stronger effect = lower value; cells stimulated with P. aeruginosa culture filtrate;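 active = corrected activity change at or below -50% at 5 µM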
# Peg3 promoter = Peg3 promoter-driven luciferase inhibitors, primary screen, cell-based, HeLa, luciferase luminescence | HeLa PEG-Prom luciferase reporter, overnight | inhibition, % at 20 µM | 360,000 compounds, 1.7% hits;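 active = inhibition of at least 50% at 20 µM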
# TWEAK Fn14 block = inhibitors of TWEAK-Fn14 signaling, primary screen, luciferase reporter cells, uHTS; TWEAK-stimulated Fn14 reporter cells, luciferase luminescence, 8 h; AID 1159606, 2016; 360,000 compounds, 2% hits; inhibition, % at 10 µM; in the data active = inhibition above about 50%
# TROY signal inh = inhibitors of TROY-driven NF-kB signaling, primary screen, Q293 LMP1-TROYcd cells, NF-kB luciferase, uHTS; Q293 LMP1-TROYcd NF-kB luciferase reporter, 4 h; inhibition, % at 10 µM; 360,000 compounds, 0.98% hits; AID 1347056, 2019;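 active = compounds whose plate-normalised and pattern-corrected inhibition of the luciferase reporter signal at the single screening dose is 50% or more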
# * hit, by the source's call; . = not tested or not shown.
SMILES,CF NFkB inh,HIF-2a block,KKLEB tox,Peg3 promoter,TWEAK Fn14 block,TROY signal inh
CS(=O)(=O)C1=C(O)C(=O)N(c2ccccc2)C1c1ccccc1 (stereo not given),8.7,0.0,4.3,12.7,4.1,.
CC1CCC(NC(=O)c2cccc(S(=O)(=O)N3CCOCC3)c2)CC1 (stereo not given),-18.7,-46.1,6.3,-43.8,-6.1,-11.6
CCc1nnc(NC(=O)c2cc([N+](=O)[O-])ccc2N2CCOCC2)s1,-2.2,14.2,-0.4,4.2,0.1,-7.3
S=C(NCCc1ccccc1)NCC(c1ccco1)N1CCCCC1 (stereo not given),-16.2,-32.6,4.7,-33.7,-20.2,-29.6
O=C(c1cc(-c2ccccc2Cl)nc2ccc(Br)cc12)N1CCN(c2ccccn2)CC1,2.7,15.2,8.2,92.2*,58.2*,69.3*
CC(C)COc1ccc(C2NC(=O)NC2=O)cc1 (stereo not given),-24.5,1.8,8.0,-20.0,15.2,-8.3
OC(CNCCc1ccc(C(F)(F)F)cc1)COc1ccc2ccccc2c1 (stereo not given),11.5,15.4,-12.5,100.6*,-13.1,-23.7
CCOC(=O)C1=C(C)N=c2s/c(=C3\C(=O)Nc4ccccc43)c(=O)n2C1c1ccc2c(c1)OCO2 (stereo not given),-2.4,28.1,2.9,23.7,-0.9,8.2
COc1ccc(/C=C/C(=O)c2ccc3c4c(cccc24)CC3)cc1,16.3,-28.1,-42.0,24.6,-9.4,-19.5
O=C(c1nn2c(C(F)(F)F)cc(-c3cccs3)nc2c1Cl)N1CCCc2ccccc21,12.5,-29.2,-28.4,30.7,54.2*,25.2
O=C(NC1CCCCC1)c1ccc([N+](=O)[O-])o1,31.6,13.2,-13.6,47.4,15.8,0.9
CCOc1ccc(/C=C2\SC(=S)N(CCCC(=O)NCCCN3CCOCC3)C2=O)cc1,4.8,70.8*,-11.7,68.2*,25.5,8.7
Cc1ccc(/C(N)=N/OC(=O)CN(C)S(=O)(=O)c2ccc(C)cc2)cc1,-39.8,17.8,-7.6,22.3,3.6,27.4
O=C(N=Nc1c(O)[nH]c2ccc(Br)cc12)c1cc(-c2cccs2)nc2ccccc12,-0.8,-14.6,-4.4,59.7*,6.0,34.7
CC(C)C(NC(=O)c1ccco1)C(=O)NCc1ccc(C(=O)O)cc1 (stereo not given),-9.0,-3.4,12.2,12.1,10.7,-2.4
CC/C(=C\C1CCCCC1)C(NP(=O)(c1ccccc1)c1ccccc1)c1ccccc1 (stereo not given),40.1,18.6,-21.0,59.2*,8.2,11.6
O=C(c1cc(-c2ccc3c(c2)OCO3)on1)N1CCOCC1,13.1,-7.6,-4.9,-9.2,77.2*,35.7
CCCc1nc(NCc2ccco2)c(C#N)c2c1COC(C)(C)C2,11.3,14.4,-6.1,27.1,73.9*,.
O=S(=O)(Nc1ccc2c(c1)OCCO2)c1cccs1,-6.0,35.6,-6.6,-12.4,89.8*,74.0*
Cc1nc(C)c(C(=O)O)s1,0.7,8.1,-5.4,12.6,94.6*,-5.2
OCCNCc1cc(Br)ccc1OCc1ccc(Cl)cc1,10.5,-5.4,-6.9,0.3,-12.9,12.1
COC(=O)c1sc(N2C(=O)C(O)=C(C(=O)c3ccc(C)o3)C2c2cc(OC)ccc2OC)nc1C (stereo not given),17.0,-24.2,-4.7,2.1,-17.3,-17.4
CCn1c2ccccc2c2cc(NC(=O)COC(=O)c3ccc(O)cc3)ccc21,-20.4,-3.1,11.8,-7.6,-40.9,18.7
Cc1nccc(-c2ccc(-n3cnc4ccccc43)cc2)n1,45.7,-74.9,-7.5,-89.4,13.0,-9.3
CCOC(=O)C1=C(C)OC(N)=C(C#N)C1c1cc(F)ccc1F (stereo not given),9.9,4.0,4.8,-1.1,21.1,4.9
SMILES,CF NFkB inh,HIF-2a block,KKLEB tox,Peg3 promoter,TWEAK Fn14 block,TROY signal inh
COc1ccccc1NC1=C(N2CCCCC2)C(=O)c2ccccc2C1=O,0.0,-17.6,-5.7,64.3*,67.4*,57.7*
O=C(CCN1CCOCC1)NNC(=O)Nc1cccc(Cl)c1,-5.9,2.8,0.1,-1.2,-4.0,-1.0
O=C(Oc1ccc2ccccc2c1)c1ccco1,17.8,11.8,-2.7,-10.5,-8.1,-4.5
CCOC(=O)C1=C(C)N2C(=C(C#N)[C@@H]1c1ccc(C(=O)OC)cc1)SC[C@@]2(O)C(C)(C)C,12.3,7.4,-19.8,13.2,4.3,-5.8
C[C@]12C=CC(=O)C=C1CC[C@@H]1[C@@H]2[C@@H](O)C[C@@]2(C)[C@H]1CC[C@]2(O)C(=O)COC(=O)CCC(=O)NCCc1ccc(O)cc1,80.3*,13.3,34.3,-22.9,-3.5,1.0
O=C(Cc1ccccc1)NNC1=NS(=O)(=O)c2ccccc21,17.3,12.4,-3.2,0.5,53.5*,-9.4
CCOC(=O)c1ccc(NC(=O)c2cc3c(C)nn(-c4ccccc4Cl)c3s2)s1,70.5*,21.4,-70.4*,25.1,-10.5,12.9
CC(C)n1cnc2cc(NCc3ccccn3)ccc21,9.5,-95.6,-2.5,-149.3,32.6,51.7*
Cc1nc(SCc2nc3cc(Cl)c(F)cc3[nH]2)c2oc3ccccc3c2n1,43.5,-1.3,-41.0,39.0,53.2*,5.6
COc1cccc(OCCOc2ccccc2[N+](=O)[O-])c1,-11.0,-213.5,-4.5,-170.8,-19.9,-83.3
CCOC(=O)c1csc(Nc2nc3ccc(F)cc3s2)n1,-30.5,-105.3,4.9,-117.4,105.4*,-22.9
Cc1nc(-c2ccc(C(=O)Nc3cccc(F)c3)cc2)cs1,5.1,-131.6,-25.1,-87.3,91.9*,55.8*
COc1ccc(NC(=O)COC(=O)c2cc3c(s2)CCC3)cc1,13.0,-4.3,1.2,0.2,-1.1,-3.5
CCOC(=O)N1CCN(S(=O)(=O)c2ccc(Cl)cc2)CC1,-18.2,-3.8,1.7,11.6,14.4,0.1
Cc1cc(N2CCN(C)CC2)nc2ccc(NC(=S)N3CCCCCC3)cc12,0.8,-22.1,6.2,-22.4,-25.8,28.3
Cc1ccc2c(c1)c1c3n2CCCNC3CCC1 (stereo not given),10.1,3.4,-11.5,12.5,2.8,10.4
CCS(=O)(=O)c1c([N+](=O)[O-])ncn1C,15.9,13.3,11.6,59.6*,18.2,7.1
CCOc1ccc(NC(=O)C(C)Oc2ccccc2C(=O)Nc2cccc(Cl)c2Cl)cc1 (stereo not given),-17.8,12.1,6.7,12.7,-10.6,11.6
CCC(C)n1c(=S)[nH]c2c(sc3ccc([N+](=O)[O-])cc32)c1=O (stereo not given),54.2*,3.5,-49.9,10.5,23.5,29.2
